Holding throughout (test): DAPPL (digital affinity profiling via proximity ligation, sequencing); 10 mM Tris-HCl pH 7.5, 50 mM NaCl, 1 mM DTT, 4% glycerol, room temperature, 30 min; GST-TFs on glutathione beads, 16-mer random dsDNA library, 0.1% formaldehyde crosslink after washing; high values mean tight binding
In test [1] the target is T1, FEV (Homo sapiens, UniProt Q99581 1-238).
T1 sequence: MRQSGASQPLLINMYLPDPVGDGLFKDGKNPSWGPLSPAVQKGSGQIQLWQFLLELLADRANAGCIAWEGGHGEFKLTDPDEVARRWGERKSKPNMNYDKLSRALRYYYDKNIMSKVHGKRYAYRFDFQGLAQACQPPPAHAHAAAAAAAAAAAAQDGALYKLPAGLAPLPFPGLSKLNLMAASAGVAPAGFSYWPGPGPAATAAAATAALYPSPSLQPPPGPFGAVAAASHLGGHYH
As to conditions: protein: recombinant; tags: N-terminal GST; dsDNA, one strand shown. The gist of the method:
(§1)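 Binding signal is defined as a hexamer's read frequency for one factor over its frequency for the tag-only sample. To obtain reads, GST-fused human transcription factors were expressed in yeast, captured on glutathione beads, barcoded with DNA and pooled with that sample. Pools met 200 nmole of a 16-mer random double-stranded DNA library in Tris/NaCl/DTT/glycerol buffer for 30 min at room temperature before washing, 0.1% formaldehyde crosslinking, proximity ligation (BsaI/T4 ligase, 1 h, 37 °C), PCR and Illumina NextSeq500 sequencing.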

Test [2] deals with ETV5 (Homo sapiens, UniProt P41161 1-510). As to conditions: protein: recombinant; tags: N-terminal GST; dsDNA, one strand shown. The gist of the method: as §1
Sequence of ETV5 (P41161 whole entry): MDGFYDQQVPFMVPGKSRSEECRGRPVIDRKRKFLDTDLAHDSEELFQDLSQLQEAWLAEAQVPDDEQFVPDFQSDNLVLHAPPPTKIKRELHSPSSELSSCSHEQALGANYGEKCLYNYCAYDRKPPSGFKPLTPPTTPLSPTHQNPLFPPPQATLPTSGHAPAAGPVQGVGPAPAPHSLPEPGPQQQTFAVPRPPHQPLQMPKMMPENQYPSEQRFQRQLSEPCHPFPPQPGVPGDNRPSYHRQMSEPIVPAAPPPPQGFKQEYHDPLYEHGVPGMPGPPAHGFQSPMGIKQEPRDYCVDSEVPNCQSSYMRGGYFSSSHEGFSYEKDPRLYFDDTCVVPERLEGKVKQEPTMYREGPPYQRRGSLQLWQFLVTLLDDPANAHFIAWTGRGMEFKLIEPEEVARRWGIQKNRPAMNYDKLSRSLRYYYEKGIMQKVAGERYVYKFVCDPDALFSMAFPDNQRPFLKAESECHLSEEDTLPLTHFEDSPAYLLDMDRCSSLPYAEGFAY
The target in test [3] is HSF1 (Homo sapiens, UniProt Q00613 1-529). As to conditions: protein: recombinant; tags: N-terminal GST; chain copies: 3; dsDNA, one strand shown. The method, boiled down:
as §1

Test [4] deals with T2, SPIC (Homo sapiens, UniProt Q8N5J4 1-248).
T2 sequence: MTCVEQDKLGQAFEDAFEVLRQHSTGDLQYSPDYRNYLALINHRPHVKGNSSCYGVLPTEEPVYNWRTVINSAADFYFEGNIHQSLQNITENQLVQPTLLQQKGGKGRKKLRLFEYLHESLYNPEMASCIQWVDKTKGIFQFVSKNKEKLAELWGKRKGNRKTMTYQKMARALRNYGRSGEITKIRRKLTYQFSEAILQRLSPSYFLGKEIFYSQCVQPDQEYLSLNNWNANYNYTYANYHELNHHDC
As to conditions: protein: recombinant; tags: N-terminal GST; dsDNA, one strand shown. The gist of the method: as §1

Test [5] has as its target ELF4 (Homo sapiens, UniProt Q99607 1-663). As to conditions: protein: recombinant; tags: N-terminal GST; dsDNA, one strand shown. The gist of the method: as §1
Test [6] addresses T3, ELK4 (Homo sapiens, UniProt P28324-2 1-405).
T3 sequence: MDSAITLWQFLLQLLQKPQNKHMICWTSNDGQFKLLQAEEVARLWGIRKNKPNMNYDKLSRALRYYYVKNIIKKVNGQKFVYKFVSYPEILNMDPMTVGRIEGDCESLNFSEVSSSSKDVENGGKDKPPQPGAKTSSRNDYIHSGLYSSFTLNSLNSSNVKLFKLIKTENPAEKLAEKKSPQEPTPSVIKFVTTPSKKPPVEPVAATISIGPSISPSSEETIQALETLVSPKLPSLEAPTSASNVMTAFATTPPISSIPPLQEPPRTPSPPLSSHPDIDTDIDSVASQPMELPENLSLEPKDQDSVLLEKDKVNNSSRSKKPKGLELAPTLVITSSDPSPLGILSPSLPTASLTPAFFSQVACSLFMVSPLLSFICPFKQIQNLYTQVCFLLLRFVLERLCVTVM
The conditions noted are these: protein: recombinant; tags: N-terminal GST; dsDNA, one strand shown. The gist of the method:
as §1

Test [7] deals with T4, ETV2 (Homo sapiens, UniProt O00321 1-342).
T4 sequence: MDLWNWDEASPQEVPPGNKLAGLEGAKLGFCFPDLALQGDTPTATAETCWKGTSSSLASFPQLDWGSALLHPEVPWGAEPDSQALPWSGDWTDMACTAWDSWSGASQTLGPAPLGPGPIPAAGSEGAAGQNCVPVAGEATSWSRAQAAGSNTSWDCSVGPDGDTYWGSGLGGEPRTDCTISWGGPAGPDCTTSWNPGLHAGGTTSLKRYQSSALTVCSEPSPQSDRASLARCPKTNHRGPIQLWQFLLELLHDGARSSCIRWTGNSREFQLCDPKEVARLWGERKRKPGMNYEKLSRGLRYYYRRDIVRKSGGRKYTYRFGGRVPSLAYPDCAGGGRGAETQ
As to conditions: protein: recombinant; tags: N-terminal GST; dsDNA, one strand shown. The gist of the method: as §1

Test [8] concerns the target T5, ELF3 (Homo sapiens, UniProt P78545 1-371).
T5 sequence: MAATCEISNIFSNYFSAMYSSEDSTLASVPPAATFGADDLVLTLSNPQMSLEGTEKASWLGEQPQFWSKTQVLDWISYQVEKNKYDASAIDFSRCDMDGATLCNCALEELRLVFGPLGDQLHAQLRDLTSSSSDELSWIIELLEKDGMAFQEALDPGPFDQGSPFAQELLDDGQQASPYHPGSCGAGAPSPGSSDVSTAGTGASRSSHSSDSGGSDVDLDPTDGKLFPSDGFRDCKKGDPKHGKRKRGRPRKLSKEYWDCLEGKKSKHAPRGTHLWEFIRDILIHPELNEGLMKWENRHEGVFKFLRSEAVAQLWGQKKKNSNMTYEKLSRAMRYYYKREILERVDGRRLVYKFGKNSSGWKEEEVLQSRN
As to conditions: protein: recombinant; tags: N-terminal GST; dsDNA, one strand shown. The gist of the method:
as §1

The target of test [9] is CRX (Homo sapiens, UniProt O43186 1-299). As to conditions: protein: recombinant; tags: N-terminal GST; dsDNA, one strand shown. The method, boiled down: as §1
Sequence of CRX (O43186 whole entry): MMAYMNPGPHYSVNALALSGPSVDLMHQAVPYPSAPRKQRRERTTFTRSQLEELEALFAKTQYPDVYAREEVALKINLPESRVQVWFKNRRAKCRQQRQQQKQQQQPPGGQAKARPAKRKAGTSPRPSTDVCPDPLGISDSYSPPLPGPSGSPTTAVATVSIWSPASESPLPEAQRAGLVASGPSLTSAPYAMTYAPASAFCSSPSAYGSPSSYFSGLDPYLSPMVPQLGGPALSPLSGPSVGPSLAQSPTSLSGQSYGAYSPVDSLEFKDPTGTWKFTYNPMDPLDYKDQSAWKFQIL
Test [10] concerns the target ETV1 (Homo sapiens, UniProt P50549 1-477). As to conditions: protein: recombinant; tags: N-terminal GST; dsDNA, one strand shown. The gist of the method: as §1
Test [11] has as its target T6, ERF (Homo sapiens, UniProt P50548 1-548).
T6 sequence: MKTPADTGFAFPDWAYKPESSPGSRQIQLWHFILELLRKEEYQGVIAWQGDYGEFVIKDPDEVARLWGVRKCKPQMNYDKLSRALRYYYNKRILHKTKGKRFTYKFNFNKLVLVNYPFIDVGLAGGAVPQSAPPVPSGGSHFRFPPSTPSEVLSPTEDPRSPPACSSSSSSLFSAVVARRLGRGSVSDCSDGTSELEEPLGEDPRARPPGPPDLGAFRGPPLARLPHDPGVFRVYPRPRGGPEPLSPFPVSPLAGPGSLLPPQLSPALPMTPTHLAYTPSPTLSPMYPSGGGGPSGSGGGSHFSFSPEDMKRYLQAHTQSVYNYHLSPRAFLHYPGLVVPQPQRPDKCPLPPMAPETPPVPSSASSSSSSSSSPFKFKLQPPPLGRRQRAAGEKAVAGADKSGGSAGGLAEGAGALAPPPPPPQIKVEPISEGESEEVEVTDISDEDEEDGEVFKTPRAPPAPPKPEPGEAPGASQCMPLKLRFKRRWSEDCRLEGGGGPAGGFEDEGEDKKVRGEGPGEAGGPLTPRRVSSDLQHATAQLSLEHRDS
As to conditions: protein: recombinant; tags: N-terminal GST; dsDNA, one strand shown. The gist of the method: as §1

Test [12] has as its target T7, ETV3L (Homo sapiens, UniProt Q6ZN32 1-361).
T7 sequence: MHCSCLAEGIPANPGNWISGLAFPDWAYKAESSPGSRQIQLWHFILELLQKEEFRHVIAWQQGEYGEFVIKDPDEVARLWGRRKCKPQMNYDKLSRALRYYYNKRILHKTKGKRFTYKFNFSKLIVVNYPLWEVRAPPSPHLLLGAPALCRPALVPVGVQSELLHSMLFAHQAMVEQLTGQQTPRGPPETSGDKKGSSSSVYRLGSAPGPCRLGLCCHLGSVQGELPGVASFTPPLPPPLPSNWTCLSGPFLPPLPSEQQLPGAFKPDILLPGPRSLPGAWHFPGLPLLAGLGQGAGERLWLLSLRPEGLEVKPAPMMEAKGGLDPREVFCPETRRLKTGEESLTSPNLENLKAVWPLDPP
As to conditions: protein: recombinant; tags: N-terminal GST; dsDNA, one strand shown. The method, boiled down: as §1

The target of test [13] is T8, ETS2 (Homo sapiens, UniProt P15036 1-469).
T8 sequence: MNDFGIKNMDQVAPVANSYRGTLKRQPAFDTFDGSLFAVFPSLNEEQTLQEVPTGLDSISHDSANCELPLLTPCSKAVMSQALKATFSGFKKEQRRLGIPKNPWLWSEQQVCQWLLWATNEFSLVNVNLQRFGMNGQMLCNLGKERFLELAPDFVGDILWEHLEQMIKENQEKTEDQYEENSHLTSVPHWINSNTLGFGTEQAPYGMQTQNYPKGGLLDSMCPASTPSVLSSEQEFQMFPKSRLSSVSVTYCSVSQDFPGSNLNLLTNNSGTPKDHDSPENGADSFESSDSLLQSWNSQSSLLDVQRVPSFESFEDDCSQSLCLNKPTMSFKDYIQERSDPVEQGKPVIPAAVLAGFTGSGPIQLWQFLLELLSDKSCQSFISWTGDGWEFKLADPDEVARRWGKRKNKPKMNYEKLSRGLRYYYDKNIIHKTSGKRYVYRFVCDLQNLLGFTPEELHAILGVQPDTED
The conditions noted are these: protein: recombinant; tags: N-terminal GST; dsDNA, one strand shown. The gist of the method:
as §1

The target in test [14] is T9, SPDEF (Homo sapiens, UniProt O95238 1-335).
T9 sequence: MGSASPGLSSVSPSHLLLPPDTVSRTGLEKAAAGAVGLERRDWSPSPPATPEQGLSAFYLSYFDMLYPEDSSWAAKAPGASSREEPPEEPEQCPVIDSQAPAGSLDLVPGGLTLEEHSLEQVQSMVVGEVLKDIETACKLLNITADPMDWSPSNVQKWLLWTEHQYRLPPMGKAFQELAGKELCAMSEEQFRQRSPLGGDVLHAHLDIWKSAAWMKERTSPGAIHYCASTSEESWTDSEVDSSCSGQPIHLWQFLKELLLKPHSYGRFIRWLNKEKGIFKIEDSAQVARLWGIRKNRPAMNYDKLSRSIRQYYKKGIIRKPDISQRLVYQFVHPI
As to conditions: protein: recombinant; tags: N-terminal GST; dsDNA, one strand shown. The method, boiled down: as §1

Test [15] addresses T10, ETV7 (Homo sapiens, UniProt Q9Y603 1-341).
T10 sequence: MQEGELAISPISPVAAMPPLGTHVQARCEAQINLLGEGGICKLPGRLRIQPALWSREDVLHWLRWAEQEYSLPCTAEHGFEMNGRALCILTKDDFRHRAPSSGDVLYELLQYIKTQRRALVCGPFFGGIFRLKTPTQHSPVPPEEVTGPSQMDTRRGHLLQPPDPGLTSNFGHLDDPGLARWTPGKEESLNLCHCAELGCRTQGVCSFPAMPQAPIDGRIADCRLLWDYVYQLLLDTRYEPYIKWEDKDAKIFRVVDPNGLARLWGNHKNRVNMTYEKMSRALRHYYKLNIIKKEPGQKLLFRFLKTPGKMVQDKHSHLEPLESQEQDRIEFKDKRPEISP
The conditions noted are these: protein: recombinant; tags: N-terminal GST; dsDNA, one strand shown. The gist of the method: as §1

For test [16], the target named is T11, ELF5 (Homo sapiens, UniProt Q9UKW6-2 1-255).
T11 sequence: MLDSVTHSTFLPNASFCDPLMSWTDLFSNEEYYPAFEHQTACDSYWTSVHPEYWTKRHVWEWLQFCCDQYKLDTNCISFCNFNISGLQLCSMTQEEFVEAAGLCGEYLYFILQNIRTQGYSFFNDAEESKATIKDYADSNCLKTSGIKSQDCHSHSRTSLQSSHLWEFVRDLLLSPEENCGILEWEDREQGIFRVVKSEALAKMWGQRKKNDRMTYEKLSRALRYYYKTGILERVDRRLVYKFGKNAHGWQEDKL
The conditions noted are these: protein: recombinant; tags: N-terminal GST; dsDNA, one strand shown. The method, boiled down:
as §1

In test [17] the target is T12, ETV3 (Homo sapiens, UniProt P41162-2 1-143).
T12 sequence: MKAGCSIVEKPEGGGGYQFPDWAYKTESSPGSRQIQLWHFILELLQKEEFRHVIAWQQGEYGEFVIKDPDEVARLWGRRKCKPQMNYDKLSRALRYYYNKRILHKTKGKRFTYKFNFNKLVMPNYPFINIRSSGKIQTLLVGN
The conditions noted are these: protein: recombinant; tags: N-terminal GST; dsDNA, one strand shown. The gist of the method:
as §1

The target in test [18] is ETV6 (Homo sapiens, UniProt P41212 1-452). As to conditions: protein: recombinant; tags: N-terminal GST; dsDNA, one strand shown. The gist of the method:
as §1

Sequence of HSF1 (Q00613 whole entry): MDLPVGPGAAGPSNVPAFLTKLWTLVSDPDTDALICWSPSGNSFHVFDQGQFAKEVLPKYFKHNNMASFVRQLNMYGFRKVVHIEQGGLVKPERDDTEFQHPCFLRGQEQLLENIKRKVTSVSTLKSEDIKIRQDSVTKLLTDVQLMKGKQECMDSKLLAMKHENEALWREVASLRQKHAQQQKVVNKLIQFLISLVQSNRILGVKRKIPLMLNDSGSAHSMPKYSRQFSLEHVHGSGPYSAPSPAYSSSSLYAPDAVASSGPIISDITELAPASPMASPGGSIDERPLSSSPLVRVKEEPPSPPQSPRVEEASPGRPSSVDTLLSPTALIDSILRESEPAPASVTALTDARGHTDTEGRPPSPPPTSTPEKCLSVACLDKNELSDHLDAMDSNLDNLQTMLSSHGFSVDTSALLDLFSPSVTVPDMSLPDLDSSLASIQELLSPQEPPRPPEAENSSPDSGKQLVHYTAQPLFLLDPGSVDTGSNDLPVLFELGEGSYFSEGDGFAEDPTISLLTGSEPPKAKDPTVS
Sequence of ETV1 (P50549 whole entry): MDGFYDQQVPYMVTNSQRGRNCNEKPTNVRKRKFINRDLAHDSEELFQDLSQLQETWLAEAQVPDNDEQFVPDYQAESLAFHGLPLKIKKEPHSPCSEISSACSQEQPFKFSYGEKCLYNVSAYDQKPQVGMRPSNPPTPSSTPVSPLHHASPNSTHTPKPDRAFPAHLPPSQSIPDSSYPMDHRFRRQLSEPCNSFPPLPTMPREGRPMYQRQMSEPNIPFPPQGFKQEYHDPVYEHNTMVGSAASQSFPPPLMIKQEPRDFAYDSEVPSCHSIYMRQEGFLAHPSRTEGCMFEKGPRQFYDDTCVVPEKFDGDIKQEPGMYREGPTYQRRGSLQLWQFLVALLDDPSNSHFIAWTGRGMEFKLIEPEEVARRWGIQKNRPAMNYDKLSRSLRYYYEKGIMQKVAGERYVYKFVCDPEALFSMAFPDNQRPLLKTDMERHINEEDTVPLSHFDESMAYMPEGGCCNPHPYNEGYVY
Sequence of ELF4 (Q99607 whole entry): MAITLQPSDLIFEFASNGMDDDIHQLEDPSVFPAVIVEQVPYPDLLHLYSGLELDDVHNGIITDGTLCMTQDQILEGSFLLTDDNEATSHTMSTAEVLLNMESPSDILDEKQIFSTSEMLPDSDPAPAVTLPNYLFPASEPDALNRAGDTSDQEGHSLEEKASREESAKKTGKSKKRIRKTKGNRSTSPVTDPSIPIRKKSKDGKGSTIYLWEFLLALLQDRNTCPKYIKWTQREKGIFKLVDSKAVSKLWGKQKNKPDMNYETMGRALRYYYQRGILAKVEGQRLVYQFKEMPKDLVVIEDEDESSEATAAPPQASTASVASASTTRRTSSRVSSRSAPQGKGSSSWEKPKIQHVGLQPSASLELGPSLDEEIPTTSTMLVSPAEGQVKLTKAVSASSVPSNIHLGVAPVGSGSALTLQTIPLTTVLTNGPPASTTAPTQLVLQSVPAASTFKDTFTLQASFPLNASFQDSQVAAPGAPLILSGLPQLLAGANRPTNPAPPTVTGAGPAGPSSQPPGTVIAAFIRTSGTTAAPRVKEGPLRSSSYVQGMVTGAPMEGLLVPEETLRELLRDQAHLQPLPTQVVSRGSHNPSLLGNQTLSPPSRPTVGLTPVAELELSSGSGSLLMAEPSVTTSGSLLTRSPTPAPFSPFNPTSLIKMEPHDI
Sequence of ETV6 (P41212 whole entry): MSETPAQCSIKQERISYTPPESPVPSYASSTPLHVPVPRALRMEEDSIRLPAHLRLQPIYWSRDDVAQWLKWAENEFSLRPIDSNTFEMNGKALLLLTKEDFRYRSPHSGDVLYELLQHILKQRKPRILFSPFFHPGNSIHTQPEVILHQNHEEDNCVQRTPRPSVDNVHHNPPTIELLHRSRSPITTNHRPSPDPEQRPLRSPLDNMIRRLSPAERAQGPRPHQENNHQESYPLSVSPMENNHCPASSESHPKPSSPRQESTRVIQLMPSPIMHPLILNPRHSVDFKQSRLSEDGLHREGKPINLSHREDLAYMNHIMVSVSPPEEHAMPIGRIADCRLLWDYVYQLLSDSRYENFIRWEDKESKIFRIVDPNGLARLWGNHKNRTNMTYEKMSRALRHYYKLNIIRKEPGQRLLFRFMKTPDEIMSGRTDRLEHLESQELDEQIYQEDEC

For the sequence CTCATT, the binding signal in test [1] was 1.44 fold enrichment (6-mer frequency, TF over GST control); in test [2] it was 1.41 fold enrichment (6-mer frequency, TF over GST control); in test [3], 1.36 fold enrichment (6-mer frequency, TF over GST control); in [4], 1.29 fold enrichment (6-mer frequency, TF over GST control); in [5], 1.52 fold enrichment (6-mer frequency, TF over GST control); in test [6], 1.63 fold enrichment (6-mer frequency, TF over GST control). Also, the binding signal in test [7] is 1.49 fold enrichment (6-mer frequency, TF over GST control); in test [8], 1.35 fold enrichment (6-mer frequency, TF over GST control); in test [9], 1.45 fold enrichment (6-mer frequency, TF over GST control); in [10], 1.52 fold enrichment (6-mer frequency, TF over GST control); in [11] it was 1.35 fold enrichment (6-mer frequency, TF over GST control); in test [12] it was 1.47 fold enrichment (6-mer frequency, TF over GST control). Besides, the binding signal is 1.49 fold enrichment (6-mer frequency, TF over GST control) in [13]; 1.33 fold enrichment (6-mer frequency, TF over GST control) in test [14]; 1.29 fold enrichment (6-mer frequency, TF over GST control) in test [15]; 1.5 fold enrichment (6-mer frequency, TF over GST control) in test [16]; 1.39 fold enrichment (6-mer frequency, TF over GST control) in test [17]; 1.45 fold enrichment (6-mer frequency, TF over GST control) in test [18].
